Source: PubChem (National Center for Advancing Translational Sciences (NCATS))
Rows were chosen to be rich in hits. Some 19% of all compounds tested hit in one or more screens of this group.
HepG2 tox: counter-screen for TGF-b inhibitors: cytotoxicity in HepG2 cells; HepG2 CAGA-GFP viability, ATP luminescence, 18 h; Potency, µM (titrated, usually from 46.1 µM), for inactives: at the highest dose activity change, negative = cytotoxicity, most hits filed as cytotoxic; 0.76% of 410,000 active; AID 588856; note: potency is the fitted concentration of half-maximal effect
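HepG2 CAGA-GFP cells (1000/well, DMEM with 1% FBS) received compound, then TGF-beta at 500 pg/mL final, and were incubated 18 hours at 37 degrees C. Viability was read by CellTiter-Glo luminescence. Media-only wells were set as complete cell-killing and DMSO as no toxicity.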
ASM inhibitor: human S-ASM enzyme inhibition. AID 504937. 0.006% of 340,000 active. Potency, µM (titrated, usually from 57.5 µM), for the others: top-dose activity change, negative = inhibition, most hits filed as inhibitors. placental ASM, HMU-PC fluorogenic substrate, 60 min. P17405; note: potency is the fitted concentration of half-maximal effect
Target sequence (P17405 47-631 limits assumed): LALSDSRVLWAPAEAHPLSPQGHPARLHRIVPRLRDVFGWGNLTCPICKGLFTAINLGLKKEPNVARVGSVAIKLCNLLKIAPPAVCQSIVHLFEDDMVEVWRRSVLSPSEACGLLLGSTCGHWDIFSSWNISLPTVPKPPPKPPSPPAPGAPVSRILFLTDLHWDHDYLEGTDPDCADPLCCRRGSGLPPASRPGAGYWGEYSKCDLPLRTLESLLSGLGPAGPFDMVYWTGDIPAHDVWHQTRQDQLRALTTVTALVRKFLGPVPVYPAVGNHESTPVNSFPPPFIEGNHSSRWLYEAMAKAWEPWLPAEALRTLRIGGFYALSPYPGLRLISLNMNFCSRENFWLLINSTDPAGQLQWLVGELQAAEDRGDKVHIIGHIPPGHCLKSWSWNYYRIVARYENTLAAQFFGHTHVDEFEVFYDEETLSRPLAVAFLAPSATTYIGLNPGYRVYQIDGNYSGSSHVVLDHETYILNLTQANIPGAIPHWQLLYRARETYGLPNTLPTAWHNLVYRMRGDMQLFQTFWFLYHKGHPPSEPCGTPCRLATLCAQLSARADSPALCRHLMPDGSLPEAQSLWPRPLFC
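Fluorescence read-out (Ex 386 nm, Em 447 nm) after stopping the reaction at pH 10. Enzyme: ASM from human placenta; substrate HMU-PC0, 9 uM final; 60 min, 37 °C. Compound preincubation 10 min, ambient temperature.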
TDP1 cell noCPT: qHTS for Inhibitors of human tyrosyl-DNA phosphodiesterase 1 (TDP1): qHTS in cells in absence of CPT; 15% of 420,000 active; AID 686978, 2013; Potency, µM (top dose mostly 46.2 µM), for the others: at the top dose activity change, negative = growth inhibition, most hits filed as inhibitors; DT40 Tdp1-/- hTDP1 cells, no CPT, ATP luminescence, 48 h; note: potency is the fitted concentration of half-maximal effect; % is set by controls: 0 for no effect and ±100 for the full control effect; nearly all actives have a fitted effect of over 55% in size
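No-CPT arm: Tdp1-/-;hTDP1 DT40 cells (400/well) plus compounds, incubated ≥48 hr at 37 °C. Readout CellTiter-Glo luminescence.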
IL-1B inflam inh: inflammasome signaling inhibition, IL-1 beta readout. THP-1 LPS/ATP IL-1B secretion, AlphaLISA, 16 h; stronger effect = lower value. activity change, % at 57.5 µM. 4.7% of 360,000 active; in the data active = activity change below about -50%; inconclusive = mostly about -30% to -49%; note: % is set by controls: 0 for no effect and ±100 for the full control effect
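THP-1 cells pretreated 1 hr with compounds (up to 57.5 uM final), then stimulated with LPS (250 ng/mL final) plus ATP (1.25 mM final); secreted IL-1B measured by AlphaLISA after 16 hr, decreased signal indicating inhibition.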
DT40 TDP1 CPT: growth inhibition of DT40 Tdp1-/-;hTDP1 cells with camptothecin (screen for TDP1 inhibitors); Potency, µM (top dose mostly 46.2 µM), without a hit: at the highest dose activity change, negative = growth inhibition, hits mostly inhibitors; 12% of 420,000 active; AID 686979; chicken DT40 Tdp1-/-;hTDP1 cells + 20 nM CPT, ATP luminescence, 48 h; note: potency is the fitted concentration of half-maximal effect; % is set by controls: 0 for no effect and ±100 for the full control effect; nearly all actives have a fitted effect of over 55% in size
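Chicken DT40 Tdp1-/- cells complemented with human TDP1, 400 cells/well, exposed to compounds plus 20 nM camptothecin for at least 48 h at 37 C; viability read as ATP content by CellTiter-Glo luminescence.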
TGFb SMAD3 inh: TGF-b pathway inhibition; HepG2 CAGA-GFP TGF-b/SMAD3 reporter, GFP fluorescence, 18 h; TGF-beta stimulated, 500 pg/mL final; Potency, µM (doses to about 46.1 µM), for the others: at the top dose activity, negative = inhibition, most hits filed as inhibitors; 1.2% of 410,000 active; AID 588855; note: potency is the fitted concentration of half-maximal effect; % is set by controls: 0 for no effect and ±100 for the full control effect; nearly all actives have a fitted effect of over 65% in size
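Per well, imaged GFP fluorescence of HEPG2 CAGA-GFP cells gives the signal; cells get compound, then TGF-beta (500 pg/mL final), 18 h at 37 degrees C; %Activity versus -TGF-beta and +DMSO controls.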
Starred values were filed as active, the others as inactive; ? = inconclusive; . = not tested or not shown; [ ] = dose if it differs, or a comment. Unless noted, calls come from the whole dose curve; as a rule, active = well fitted curve in the direction sought with a large enough effect; inconclusive = small, poorly fitted or top-dose-only effect, or another doubt; inactive = no such curve, though single readings can be large; an effect the other way counts as inactive or inconclusive.

SMILES	HepG2 tox	ASM inhibitor	TDP1 cell noCPT	IL-1B inflam inh	DT40 TDP1 CPT	TGFb SMAD3 inh
Cc1ccc(-c2nc(=S)c3c(n2Cc2ccco2)CC(C)(C)OC3)cc1	-19%	-12%	23µM*	10	16µM*	1%
O=c1c2cccc3c2c(nn1CN1CCOCC1)-c1ccccc1-3	-9%	-3%	21µM*	-14	?	-17%
COC(=O)c1nc(NNC(=O)c2ccccc2)sc1-c1ccccc1	-3%	1%	7%	-14	11%	23%
CCOC(=O)N1CCN(C(=O)C[C@@H]2C[C@@]3(C(=O)OC)CCCCC=C3N(Cc3ccccc3)C2=O)CC1	.	.	?	-3	?	.
CC[C@]12c3[nH]c4ccccc4c3CCN1C(=O)C(CC(=O)NCCC1=CCCCC1)C[C@@H]2C(=O)N1CCN(C(=O)C2CC2)CC1 (stereo not given in full)	-6%	3%	16µM*	-9	18µM*	-7%
Cc1nc(-c2cccc(S(=O)(=O)N3CCCCCC3)c2)cs1	-6%	-3%	?	-7	-12%	17%
CC(=O)N1C(=O)NC2=C(C(=O)CCC2)C1c1cccc([N+](=O)[O-])c1 (stereo not given)	5%	2%	-15%	26	-2%	-1%
COc1ccc(C(=O)c2cn(Cc3ccccc3OC)c3cc4c(cc3c2=O)OCO4)cc1	2%	.	?	.	?	-1%
Cc1c(C(=O)NCc2ccc3c(c2)OCO3)cnn1-c1ncc2c(n1)-c1ccccc1CC2	.	.	-17%	.	-2%[9.04 µM]	.
CC(C)c1nc2ccccc2n1CC(O)COC1CCCCC1 (stereo not given)	6%	-1%	16µM*	15	?	1%
COc1ccc(/C=N/NC(=O)CCn2nc(C)cc2C)cc1	-3%	-2%	-13%	20	13%	5%
CCOC(=O)c1c(-c2ccccc2)nc2ccc(C)cn12	-7%	-3%	16µM*	11	?	-6%
COc1ccc(NC(=O)C2(C)Cc3c(-c4ccc(NC(C)=O)cc4)ccnc3O2)cn1 (stereo not given)	-5%	.	?	?	21µM*	25%
O=C(Nc1ccccc1)c1ccc(S(=O)(=O)Nc2cccc(O)c2)cc1	-17%	-3%	?	-16	?	-15%
Cc1c(OC(C(=O)O)c2ccccc2)ccc2c(-c3ccccc3)cc(=O)oc12 (stereo not given)	-13%	8%	-16%	10	-6%	1%
CCOc1ccc(NC(=O)CN(C)C(=O)C2CCCO2)cc1OCC (stereo not given)	1%	4%	5%	6	4%	-41%
CCc1ccc(CNC(=O)CCCn2ccc3cc(S(=O)(=O)N4CCCC4)ccc32)cc1	-30%	.	4.1µM*	.	4.6µM*	?
CC(Cl)C(=O)N1c2ccccc2CCc2ccccc21 (stereo not given)	-18%	2%	13µM*	-8	?	-19%
CN(C)CCNC(=O)c1ccc(Sc2ccc(Br)cc2)c([N+](=O)[O-])c1	-30%	-8%	23µM*	-70*	16µM*	-16%
Cc1ccc(NC(=O)Cn2cc(S(=O)(=O)Cc3ccc(F)cc3)c3ccccc32)cc1Cl	-42%	.	?	.	?	?
O=C(CCl)c1ccc2c(c1)CCCC2	-28%	.	0.79µM*	.	0.89µM*	4%
Cc1nc(Nc2ccccc2)sc1C(=O)c1ccc(F)cc1	-24%	-1%	?	-23	?	1%
C=CCNC(=O)/C(C#N)=C/c1c(N(Cc2ccccc2)Cc2ccccc2)nc2ccccn2c1=O	-15%	11%	?	-53*	?	0%
COc1ccc(NC(=O)c2cc(-c3cc(Cl)ccc3O)n[nH]2)c(OC)c1	-8%	9%	-37%	-11	-7%	10%
